PubChem BioAssay (EPA / NIEHS)
Records with an inconclusive call do not appear. Calls of active or inactive are those of the source. How the source made its calls, unless noted: active means hit-call score of the fitted dose curve at least 0.9, where 1 is the maximum; inactive means score below 0.9.

Experiments:
[1] = ATG_NRF2_ARE_CIS: Attagene CIS-FACTORIAL HepG2 Assay for human Nuclear Factor Erythroid 2 Related Factor 2 (NFR2) response to Antioxidant Response Elements (ARE) (AID 2282992); settings: HepG2 Attagene ARE/NRF2 reporter, transcription factor activity; actives raise or lower the signal;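 on AC50: reporter mRNA level measured by RT-PCR and capillary electrophoresis fluorescence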
Method in brief: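 Transient MRTU transfection of HepG2; 24 h compound exposure; TriZol RNA, RT with oligo(dT), PCR, 6-FAM primer extension, HpaI cut, CE. Bidirectional fit vs DMSO.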

[2] = ATG_Oct_MLP_CIS: Attagene CIS-FACTORIAL HepG2 Assay for human Octamer-Binding Transcription Factor (Oct) (AID 2282993); settings: HepG2 Attagene cis-factorial Oct reporter, mRNA; actives raise or lower the signal
Method in brief: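 Read-out: reporter mRNA via RT-PCR plus capillary electrophoresis of 6-FAM-labelled fragments. Transiently transfected HepG2, 24 h exposure, endogenous TF activity on cis elements. Gain or loss of signal fitted relative to DMSO.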

[3] = molecular target: Cellular tumor antigen p53 (Homo sapiens) (UniProt P04637); assay: ATG_p53_CIS: Attagene CIS-FACTORIAL HepG2 Assay for human p53 Transcription Factor (AID 2282994); settings: HepG2 p53 cis-element reporter, Attagene mRNA; actives raise or lower the signal
Chain of Cellular tumor antigen p53 (Homo sapiens) (P04637 whole entry, looked up): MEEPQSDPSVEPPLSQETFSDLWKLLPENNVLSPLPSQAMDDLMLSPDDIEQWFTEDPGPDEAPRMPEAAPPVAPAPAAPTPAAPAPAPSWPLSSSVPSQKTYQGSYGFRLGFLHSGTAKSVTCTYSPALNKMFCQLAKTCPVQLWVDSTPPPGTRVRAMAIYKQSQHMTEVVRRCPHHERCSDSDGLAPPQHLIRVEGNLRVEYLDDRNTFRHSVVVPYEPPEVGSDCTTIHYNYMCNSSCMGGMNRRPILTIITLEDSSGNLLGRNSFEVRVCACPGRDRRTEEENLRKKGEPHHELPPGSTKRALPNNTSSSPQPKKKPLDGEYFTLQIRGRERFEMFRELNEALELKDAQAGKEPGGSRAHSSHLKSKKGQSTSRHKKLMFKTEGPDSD
Method in brief: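 HepG2, transient MRTU transfection (cis promoter elements, endogenous TFs); 24 h dosing; RNA isolation, RT-PCR, 6-FAM primer extension, HpaI digest, CE fluorescence; bidirectional fit vs DMSO.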

[4] = BSK_3C_uPAR: BioMAP Diversity Plus: 3C Assay for Urokinase-type plasminogen activator receptor (uPAR) Biomarker Activity (AID 2282998); settings: BioMAP 3C HUVEC, uPAR biomarker ELISA; actives raise or lower the signal
Method in brief: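 HUVEC primary cells; 24 h post-dose; uPAR by ELISA; gain or loss of signal fitted bidirectionally vs DMSO baseline.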

[5] = BSK_3C_VCAM1: BioMAP Diversity Plus: 3C Assay for Vascular cell adhesion molecule 1 (VCAM1) Biomarker Activity (AID 2282999); settings: BioMAP 3C HUVEC, VCAM1 ELISA, cytokine-stimulated; actives raise or lower the signal
Method in brief: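 Human umbilical vein endothelial cells (3C system), biomarker read by ELISA 24 h after dosing; bidirectional fit against DMSO baseline. Cytotoxicity tracked by SRB total-protein staining in parallel cultures at biomarker time.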

[6] = BSK_4H_Eotaxin3: BioMAP Diversity Plus: 4H Assay for Eotaxin 3 Biomarker Activity (AID 2283000); settings: primary human endothelial cells (HUVEC); actives raise or lower the signal
Method in brief: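 Eotaxin-3 (CCL26) levels were measured by ELISA in HUVEC primary cultures 24 h post-dosing. Gain or loss of signal was fitted in both directions, with DMSO serving as baseline and negative control.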

[7] = molecular target: human Peroxisome Proliferator-activated Receptor alpha (PPARa), PPARA (gene 5465) (UniProt Q07869); assay: ATG_PPARa_TRANS: Attagene TRANS-FACTORIAL HepG2 Assay for human Peroxisome Proliferator-activated Receptor alpha (PPARa) (AID 2283001; active means hit-call score of the fitted dose curve at least 0.9, where 1 is the maximum;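 on AC50: potency for gain of reporter signal over DMSO so agonist or activator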)
Chain of human Peroxisome Proliferator-activated Receptor alpha (PPARa), PPARA (gene 5465) (Q07869 whole entry, looked up, the tested form may be a part): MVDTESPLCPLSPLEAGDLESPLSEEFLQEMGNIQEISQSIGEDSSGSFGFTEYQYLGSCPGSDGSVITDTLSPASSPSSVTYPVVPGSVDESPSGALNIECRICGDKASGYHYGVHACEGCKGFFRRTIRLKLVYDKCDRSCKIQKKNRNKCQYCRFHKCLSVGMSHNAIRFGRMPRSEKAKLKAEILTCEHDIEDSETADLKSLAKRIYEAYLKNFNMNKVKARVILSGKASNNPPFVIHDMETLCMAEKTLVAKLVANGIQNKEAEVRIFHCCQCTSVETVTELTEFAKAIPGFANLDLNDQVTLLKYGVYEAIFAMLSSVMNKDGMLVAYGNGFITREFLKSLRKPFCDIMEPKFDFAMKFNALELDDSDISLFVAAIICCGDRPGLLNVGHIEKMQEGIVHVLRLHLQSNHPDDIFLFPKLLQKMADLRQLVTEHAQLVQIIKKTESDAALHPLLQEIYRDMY
Method in brief: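 Measures transcriptional activity of an exogenous chimeric PPARa-Gal4 protein in transiently transfected HepG2 cells after 24 h dosing. Reporter mRNA quantified via RT-PCR and capillary electrophoresis; DMSO served as negative control.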

[8] = read-out: Intercellular Adhesion Molecule 1 (ICAM1), ICAM1 (gene 3383); assay: BSK_3C_ICAM1: BioMAP Diversity Plus: 3C Assay for Intercellular Adhesion Molecule 1 (ICAM1) Biomarker Activity (AID 2283003); settings: primary human endothelial cells (HUVEC); actives raise or lower the signal
Method in brief: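 Primary human umbilical vein endothelial cells in the BioMAP 3C system were exposed to chemicals for 24 h, then ICAM-1 was quantified by ELISA. Activity was fitted bidirectionally against the DMSO negative control baseline.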

[9] = BSK_3C_Proliferation: Cell Proliferation Assessment in the BioMAP Diversity Plus: 3C Assay (AID 2283006); settings: primary human endothelial cells (HUVEC);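 on AC50: potency may reflect either rise or fall in cell number versus DMSO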
Method in brief: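 Human umbilical vein endothelial cells were grown sub-confluent and exposed to chemical for 48 h, then fixed with 10% TCA and stained with 0.1% sulforhodamine B; absorbance at 560 nm gave relative cell number, fitted bidirectionally against DMSO baseline.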

[10] = molecular target: Peroxisome proliferator-activated receptor gamma (Homo sapiens) (UniProt P37231); assay: ATG_PPARg_TRANS: Attagene TRANS-FACTORIAL HepG2 Assay for human Peroxisome Proliferator-activated Receptor-gamma (PPARg) (AID 2283007; active means hit-call score of the fitted dose curve at least 0.9, where 1 is the maximum)
Chain of Peroxisome proliferator-activated receptor gamma (Homo sapiens) (P37231 whole entry, looked up, the tested form may be a part): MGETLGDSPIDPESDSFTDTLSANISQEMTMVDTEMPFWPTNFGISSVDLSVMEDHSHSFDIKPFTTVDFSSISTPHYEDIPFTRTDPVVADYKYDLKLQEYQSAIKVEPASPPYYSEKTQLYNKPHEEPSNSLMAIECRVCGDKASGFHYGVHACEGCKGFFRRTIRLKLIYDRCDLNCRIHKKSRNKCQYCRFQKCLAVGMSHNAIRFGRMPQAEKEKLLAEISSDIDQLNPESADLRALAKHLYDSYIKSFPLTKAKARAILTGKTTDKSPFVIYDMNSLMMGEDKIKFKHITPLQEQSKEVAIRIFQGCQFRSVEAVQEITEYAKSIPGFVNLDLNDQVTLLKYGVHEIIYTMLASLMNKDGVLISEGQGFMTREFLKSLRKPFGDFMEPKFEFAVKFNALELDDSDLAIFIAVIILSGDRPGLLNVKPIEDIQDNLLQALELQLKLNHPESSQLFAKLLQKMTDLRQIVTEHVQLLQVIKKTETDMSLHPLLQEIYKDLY
Method in brief: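 Liver-derived HepG2 cells expressing an exogenous NR-Gal4 chimera alongside GAL4-UAS reporter genes; 24 h exposure. Fluorescence of reporter RT-PCR products, separated by capillary electrophoresis, gives mRNA induction relative to DMSO.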

[11] = molecular target: Retinoic acid receptor RXR-alpha (Homo sapiens) (UniProt P19793); assay: ATG_RXRa_TRANS: Attagene TRANS-FACTORIAL HepG2 Assay for human Retinoid X Receptor alpha (RXRa) (AID 2283012; active means hit-call score of the fitted dose curve at least 0.9, where 1 is the maximum)
Chain of Retinoic acid receptor RXR-alpha (Homo sapiens) (P19793 whole entry, looked up, the tested form may be a part): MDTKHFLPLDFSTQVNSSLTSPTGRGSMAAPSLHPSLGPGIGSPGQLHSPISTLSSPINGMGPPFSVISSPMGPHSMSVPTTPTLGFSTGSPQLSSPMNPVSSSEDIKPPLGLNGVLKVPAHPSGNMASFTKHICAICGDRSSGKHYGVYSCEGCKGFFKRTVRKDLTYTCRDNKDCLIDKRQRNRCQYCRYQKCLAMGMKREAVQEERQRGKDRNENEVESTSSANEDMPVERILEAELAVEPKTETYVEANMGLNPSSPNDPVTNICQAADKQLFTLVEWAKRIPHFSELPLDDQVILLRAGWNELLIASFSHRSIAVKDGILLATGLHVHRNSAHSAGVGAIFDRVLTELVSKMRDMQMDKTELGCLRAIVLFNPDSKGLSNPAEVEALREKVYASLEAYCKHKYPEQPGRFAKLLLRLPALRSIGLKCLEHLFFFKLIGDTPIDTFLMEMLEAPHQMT
Method in brief: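 HepG2 cells transiently transfected with multiplexed GAL4-UAS reporter units and chimeric NR-GAL4 fusions, dosed 24 h. Reporter mRNA measured by RT-PCR, FAM labelling, HpaI digestion and capillary electrophoresis; gain-of-signal fitted relative to DMSO baseline.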

[12] = BSK_3C_TissueFactor: BioMAP Diversity Plus: 3C Assay for Tissue Factor Biomarker Activity (AID 2282997); settings: BioMAP 3C HUVEC, tissue factor biomarker readout; actives raise or lower the signal
Method in brief: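 HUVEC were treated 24 h, then surface tissue factor measured by ELISA and fitted bidirectionally against DMSO. Parallel SRB total-protein staining assessed overt cytotoxicity at the same time point.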

[13] = molecular target: human Peroxisome Proliferator-activated Receptor delta (PPARd), PPARD (gene 5467) (UniProt Q03181); assay: ATG_PPARd_TRANS: Attagene TRANS-FACTORIAL HepG2 Assay for human Peroxisome Proliferator-activated Receptor delta (PPARd) (AID 2283002; active means hit-call score of the fitted dose curve at least 0.9, where 1 is the maximum)
Chain of human Peroxisome Proliferator-activated Receptor delta (PPARd), PPARD (gene 5467) (Q03181 whole entry, looked up, the tested form may be a part): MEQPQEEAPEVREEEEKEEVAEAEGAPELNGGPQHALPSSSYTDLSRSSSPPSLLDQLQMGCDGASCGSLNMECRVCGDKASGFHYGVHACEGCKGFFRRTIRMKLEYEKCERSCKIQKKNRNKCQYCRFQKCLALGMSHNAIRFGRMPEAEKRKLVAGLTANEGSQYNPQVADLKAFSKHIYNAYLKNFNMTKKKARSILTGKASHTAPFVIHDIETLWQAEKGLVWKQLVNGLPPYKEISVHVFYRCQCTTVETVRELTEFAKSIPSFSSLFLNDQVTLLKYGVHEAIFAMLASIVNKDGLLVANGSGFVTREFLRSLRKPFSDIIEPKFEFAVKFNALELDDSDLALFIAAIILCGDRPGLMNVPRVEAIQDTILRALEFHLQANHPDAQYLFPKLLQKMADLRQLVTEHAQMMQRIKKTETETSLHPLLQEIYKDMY
Method in brief: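 Read-out: reporter mRNA induction, quantified by fluorescent RT-PCR products resolved by capillary electrophoresis. Human HepG2 liver cells carried transiently transfected Gal4-UAS reporter constructs with chimeric NR-Gal4 fusions. Cells were dosed for 24 h; DMSO served as baseline.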

[14] = molecular target: Nuclear receptor subfamily 1 group I member 2 (Homo sapiens) (UniProt O75469); assay: ATG_PXR_TRANS: Attagene TRANS-FACTORIAL HepG2 Assay for human Pregnane X Receptor (PXR) (AID 2283008; active means hit-call score of the fitted dose curve at least 0.9, where 1 is the maximum)
Chain of Nuclear receptor subfamily 1 group I member 2 (Homo sapiens) (O75469 whole entry, looked up, the tested form may be a part): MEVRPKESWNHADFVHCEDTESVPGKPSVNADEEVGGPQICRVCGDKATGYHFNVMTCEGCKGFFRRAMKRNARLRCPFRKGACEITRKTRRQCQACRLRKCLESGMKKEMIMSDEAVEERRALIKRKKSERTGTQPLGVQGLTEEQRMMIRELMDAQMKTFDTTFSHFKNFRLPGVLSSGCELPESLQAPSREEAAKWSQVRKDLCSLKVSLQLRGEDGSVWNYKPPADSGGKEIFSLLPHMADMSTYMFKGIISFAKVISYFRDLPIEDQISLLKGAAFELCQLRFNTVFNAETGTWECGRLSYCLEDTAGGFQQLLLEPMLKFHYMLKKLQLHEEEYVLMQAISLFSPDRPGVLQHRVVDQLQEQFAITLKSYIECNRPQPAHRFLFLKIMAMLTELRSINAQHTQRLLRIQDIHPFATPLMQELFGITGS
Method in brief: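 Read-out is fluorescence of labelled reporter cDNA fragments separated by capillary electrophoresis after RT-PCR and HpaI digestion. Source: HepG2 cells carrying PXR-GAL4/UAS reporter constructs, treated 24 h; activity fitted upward relative to DMSO.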

[15] = molecular target: human RAR-related Orphan Receptor gamma (RORg), RORC (gene 6097) (UniProt P51449); assay: ATG_RORg_TRANS: Attagene TRANS-FACTORIAL HepG2 Assay for human RAR-related Orphan Receptor gamma (RORg) (AID 2283011; active means hit-call score of the fitted dose curve at least 0.9, where 1 is the maximum)
Chain of human RAR-related Orphan Receptor gamma (RORg), RORC (gene 6097) (P51449 whole entry, looked up, the tested form may be a part): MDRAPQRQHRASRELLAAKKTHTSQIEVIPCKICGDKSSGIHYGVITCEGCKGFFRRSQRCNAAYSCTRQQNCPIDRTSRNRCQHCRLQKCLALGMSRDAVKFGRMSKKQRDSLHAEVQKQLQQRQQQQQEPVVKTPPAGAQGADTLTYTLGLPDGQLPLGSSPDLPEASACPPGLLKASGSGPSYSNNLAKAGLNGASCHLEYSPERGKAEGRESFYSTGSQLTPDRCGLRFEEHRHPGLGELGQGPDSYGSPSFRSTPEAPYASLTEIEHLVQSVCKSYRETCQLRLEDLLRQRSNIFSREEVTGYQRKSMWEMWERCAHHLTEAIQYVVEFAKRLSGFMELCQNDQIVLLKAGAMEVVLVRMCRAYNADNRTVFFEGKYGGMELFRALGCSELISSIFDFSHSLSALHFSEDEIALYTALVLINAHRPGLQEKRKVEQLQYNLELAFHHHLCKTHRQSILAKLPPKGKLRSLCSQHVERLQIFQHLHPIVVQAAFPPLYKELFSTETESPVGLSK
Method in brief: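 HepG2 cells transiently transfected with GAL4-UAS reporter units and chimeric RORg-Gal4 construct; after 24 h chemical exposure, reporter mRNA measured by RT-PCR with fluorescent capillary electrophoresis, gain of signal fitted against DMSO.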

[16] = molecular target: human Retinoid X Receptor beta (RXRb), RXRB (gene 6257) (UniProt P28702); assay: ATG_RXRb_TRANS: Attagene TRANS-FACTORIAL HepG2 Assay for human Retinoid X Receptor beta (RXRb) (AID 2283013; active means hit-call score of the fitted dose curve at least 0.9, where 1 is the maximum)
Chain of human Retinoid X Receptor beta (RXRb), RXRB (gene 6257) (P28702 whole entry, looked up, the tested form may be a part): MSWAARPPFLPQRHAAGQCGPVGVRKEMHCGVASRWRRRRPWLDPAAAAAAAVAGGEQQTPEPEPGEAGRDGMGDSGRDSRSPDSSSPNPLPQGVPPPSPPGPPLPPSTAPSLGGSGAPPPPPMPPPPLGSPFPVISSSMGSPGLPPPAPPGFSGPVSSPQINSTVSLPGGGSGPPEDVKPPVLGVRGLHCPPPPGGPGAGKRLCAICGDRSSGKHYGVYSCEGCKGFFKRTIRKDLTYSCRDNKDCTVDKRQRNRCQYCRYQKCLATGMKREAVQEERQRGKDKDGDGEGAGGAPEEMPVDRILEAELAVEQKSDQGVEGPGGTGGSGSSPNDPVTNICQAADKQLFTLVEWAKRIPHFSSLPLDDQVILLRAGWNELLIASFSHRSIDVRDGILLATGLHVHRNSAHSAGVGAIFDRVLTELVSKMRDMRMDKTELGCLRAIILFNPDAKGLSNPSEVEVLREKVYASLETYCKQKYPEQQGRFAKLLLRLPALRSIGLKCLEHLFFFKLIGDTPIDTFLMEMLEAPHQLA
Method in brief: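 HepG2 cells transiently transfected with multiplexed reporter units driven by GAL4-UAS and exogenous chimeric NR-Gal4 proteins; treated 24 h. Reporter mRNA measured by RT-PCR, 6-FAM labelling and capillary electrophoresis; gain-of-signal fitted versus DMSO baseline.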

[17] = molecular target: human Retinoic Acid Receptor gamma (RARg), RARG (gene 5916) (UniProt P13631); assay: ATG_RARg_TRANS: Attagene TRANS-FACTORIAL HepG2 Assay for human Retinoic Acid Receptor gamma (RARg) (AID 2283009; active means hit-call score of the fitted dose curve at least 0.9, where 1 is the maximum)
Chain of human Retinoic Acid Receptor gamma (RARg), RARG (gene 5916) (P13631 whole entry, looked up, the tested form may be a part): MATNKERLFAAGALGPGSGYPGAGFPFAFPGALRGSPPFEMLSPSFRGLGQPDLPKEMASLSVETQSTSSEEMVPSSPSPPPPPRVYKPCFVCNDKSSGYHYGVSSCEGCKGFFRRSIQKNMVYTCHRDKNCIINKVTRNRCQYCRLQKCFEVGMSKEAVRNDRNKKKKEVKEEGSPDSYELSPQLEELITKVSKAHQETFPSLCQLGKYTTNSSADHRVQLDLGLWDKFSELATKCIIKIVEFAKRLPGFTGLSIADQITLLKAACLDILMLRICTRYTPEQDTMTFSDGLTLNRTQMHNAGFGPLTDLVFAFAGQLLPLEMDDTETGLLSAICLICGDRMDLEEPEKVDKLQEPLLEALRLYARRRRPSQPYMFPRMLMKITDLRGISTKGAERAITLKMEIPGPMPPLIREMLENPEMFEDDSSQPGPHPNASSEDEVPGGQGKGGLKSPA
Method in brief: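 HepG2 cells transiently transfected with multiplexed reporter units expressing chimeric RARg-GAL4 and GAL4-UAS-driven reporters; 24 h compound exposure. Reporter mRNA quantified by RT-PCR with fluorescent labelling and capillary electrophoresis; gain-of-signal fitted relative to DMSO baseline.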

[18] = molecular target: human RAR-related Orphan Receptor beta (RORb), RORB (gene 6096) (UniProt Q92753); assay: ATG_RORb_TRANS: Attagene TRANS-FACTORIAL HepG2 Assay for human RAR-related Orphan Receptor beta (RORb) (AID 2283010; active means hit-call score of the fitted dose curve at least 0.9, where 1 is the maximum)
Chain of human RAR-related Orphan Receptor beta (RORb), RORB (gene 6096) (Q92753 whole entry, looked up, the tested form may be a part): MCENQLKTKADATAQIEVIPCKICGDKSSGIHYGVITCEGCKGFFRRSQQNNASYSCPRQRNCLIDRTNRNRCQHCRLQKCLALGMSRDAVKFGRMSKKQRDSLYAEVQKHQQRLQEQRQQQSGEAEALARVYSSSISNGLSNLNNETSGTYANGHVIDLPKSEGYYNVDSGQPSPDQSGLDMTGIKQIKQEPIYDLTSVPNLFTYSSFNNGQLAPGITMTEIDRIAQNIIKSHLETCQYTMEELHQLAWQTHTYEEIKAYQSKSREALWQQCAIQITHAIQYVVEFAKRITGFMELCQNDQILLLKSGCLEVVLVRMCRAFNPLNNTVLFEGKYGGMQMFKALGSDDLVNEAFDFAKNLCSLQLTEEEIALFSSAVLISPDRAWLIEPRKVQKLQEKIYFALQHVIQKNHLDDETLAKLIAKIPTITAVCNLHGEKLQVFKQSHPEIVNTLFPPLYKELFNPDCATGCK
Method in brief: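 HepG2 cells were transiently transfected with multiplexed GAL4-UAS reporter units expressing chimeric nuclear receptor–GAL4 proteins, then dosed for 24 h. Reporter mRNA was quantified by RT-PCR with fluorescent labelling and capillary electrophoresis; gain of signal was fitted relative to DMSO.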

[19] = molecular target: human Thyroid Receptor alpha (THRa1), THRA (gene 7067) (UniProt P10827); assay: ATG_THRa1_TRANS: Attagene TRANS-FACTORIAL HepG2 Assay for human Thyroid Receptor alpha (THRa1) (AID 2283014; active means hit-call score of the fitted dose curve at least 0.9, where 1 is the maximum)
Method in brief: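 HepG2 cells transiently transfected with chimeric NR-Gal4 and GAL4-UAS reporter units, dosed 24 h. Reporter mRNA quantified by RT-PCR, fluorescent labeling, HpaI digestion and capillary electrophoresis; gain-of-signal fit versus DMSO.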

Measured: AC50

CC(C)=CCC/C(C)=C\CO
inactive: [2] | [3] | [4] | [5] | [6] | [7] | [8] | [9] | [11]
active: [1] 100 µM | [10] 36.5 µM

CC(C)=CCCC(C)=CC=O
active: [1] 62.4 µM | [7] 58.6 µM | [10] 21 µM | [14] 4.42 µM
inactive: [2] | [3] | [12] | [4] | [6] | [13] | [8] | [9] | [15] | [11] | [16]

CCCCC(CC)COC(=O)c1ccc(C(=O)OCC(CC)CCCC)cc1 (stereo not drawn)
active: [16] 49.7 µM
inactive: [1] | [2] | [3] | [12] | [4] | [6] | [8] | [9] | [17] | [18] | [15] | [19]

CC/C(=C\C(=N/O)C(N)=O)C(C)[N+](=O)[O-] (stereo not drawn)
active: [1] 38.7 µM | [5] 20 µM | [10] 28.1 µM
inactive: [2] | [3] | [12] | [4] | [6] | [7] | [8] | [9] | [18] | [15] | [11]

Oc1ccc2c(c1)-c1ccccc1C2
active: [1] 2.77 µM | [2] 32.6 µM | [4] 14.4 µM | [6] 23.3 µM | [9] 15.4 µM | [16] 26.2 µM
inactive: [3] | [7] | [13] | [8] | [10] | [17] | [11] | [19]

Cc1ccc(S(=O)(=O)O)cc1C
inactive: [1] | [2] | [3] | [4] | [5] | [6] | [7] | [13] | [8] | [9] | [10] | [11] | [16]

COc1ccc2sc(C(=O)Nc3nnn[nH]3)c(OC(C)C)c2c1
active: [1] 70.2 µM | [2] 155 µM | [3] 71.4 µM | [4] 5.51 µM | [6] 23.3 µM | [8] 26.4 µM | [9] 9.42 µM | [10] 22.9 µM
inactive: [7] | [13] | [15] | [11] | [16]

CC1(C)C(=O)N(Br)C(=O)N1Br
inactive: [2] | [3] | [12] | [4] | [6] | [13] | [8] | [9] | [16]
active: [1] 52.4 µM

O=C1OC(=O)C2C3C=CC(C3)C12 (stereo not drawn)
inactive: [1] | [2] | [3] | [12] | [4] | [5] | [6] | [7] | [13] | [8] | [9] | [10] | [14] | [11] | [16]

CCCCCCCCO
inactive: [1] | [2] | [3] | [12] | [4] | [5] | [6] | [7] | [8] | [9] | [10] | [17] | [11]

O=C(O)CC(O)C(=O)O (stereo not drawn)
inactive: [1] | [2] | [3] | [4] | [6] | [7] | [8] | [9] | [17] | [11]

Cc1ccc(N)cc1O
inactive: [2] | [3] | [12] | [4] | [7] | [13] | [8] | [9] | [18] | [15] | [16]
active: [1] 22.3 µM | [6] 20 µM

CC(=O)c1ccc2c(c1)[C@H](NC(=O)c1ccc(F)cc1)[C@@H](O)C(C)(C)O2
inactive: [1] | [2] | [3] | [4] | [5] | [6] | [7] | [8] | [9] | [10] | [17] | [18] | [15]
active: [14] 12.7 µM
